# Results taken from PubChem BioAssay (EPA / NIEHS).
# Calls of active or inactive are those of the source. Rule for the calls: active = hit-call score of the fitted dose curve at least 0.9, where 1 is the maximum; inactive = score below 0.9.
# Read-out: Lipase C (LIPC), LIPC (gene 3990)
# Experiment: LTEA_HepaRG_LIPC: Life Technologies and Expression Analysis (LTEA) Assay for Lipase C (LIPC) using HepaRG (AID 2283514)
# Conditions: mRNA level, 48 h; actives raise or lower the signal
# Procedure: LTEA_HepaRG is a cell based, multiplexed-readout assay that uses HepaRG, a human liver cell line, with measurements taken at 48 hours after chemical dosing on a 96-well plate.LTEA_HepaRG_LIPC is one of 102 assay component(s) measured in the LTEA HepaRG cell culture assay. It is a marker of Steatosis.Data from the assay component LTEA_HepaRG_LIPC was analyzed into 1 endpoint. This assay endpoint, LTEA_HepaRG_LIPC, was analyzed with bidirectional fitting relative to DMSO as the negative control and baseline of activity. Using a type of inducible reporter, measures of mRNA induction for gain or loss-of-signal activity can be used to understand regulation of transcription factor activity. To generalize the intended target to other relatable targets, this assay endpoint is annotated to the esterase intended target family, where the subfamily is lipase.
# A total of 1060 chemcials from the ToxCast library were tested in eight-point concentration-response experiments. Cell culture and cytotoxicity assays were conducted at Thermo Fisher Scientific's Custom Services facility (Madison, WI). A single lot of human HepaRG cells (Thermo Fisher Scientific, Frederick, MD) was used for the cell culture experiments. 96-well format collagen type I coated plates of human HepaRG cells were prepared using established methods. Briefly, cryopreserved HepaRG cells were thawed, plated at a density of approximately 100,000 cells/well in HepaRG Thaw, Plate, and General Purpose media (HPRG770, Thermo Fisher Scientific), and incubated for 48 hours. 0.5% DMSO was selected as vehicle control to balance the requisite need of DMSO in HepaRG cultures to maintain differentiation (for example, baseline metabolism, proportions of hepatocytes vs. cholangiocytes), while enabling further hepatic receptor pathway activation (for example, PXR and CAR) in response to chemical exposure. 48 hours after plating, the culture medium was replaced with HepaRG Serum-Free Incudtion Media. Cells were exposed to each test chemical in duplicate and maintained in CO2 incubators for another 48 hours. Chemical plates were thawed to room temperature and 200x concentrations of treatment groups were prepared. 8-point conentration-reponse curves were made with the highest exposure at 100 uM, followed by half-log dilutions, all in 0.5% DMSO. Each test plate contained variouse controls, induction positive controls (1mM phenobarbital), cytotoxicity positive controls ([…] aflatoxin B1), vehicle controls (0.5% DMSO), and total lysis controls (0.5% DMSO). Cell morphology images were taken using an Essen IncuCyte FLR automated microscope, with six 96-well plates imaged in about 24 minutes. Images were captured and exported and JPEG files. Spent culture media was transfered to black-well plates for the LDH assay, and remaining media was sorted at -80 C for later use. Cells were treated with RLT buffer and frozen until shipped for gene expression analysis. Total RNA was isolated from the cell suspension in 75 uL of Buffer RLT (Qiagen, Germantown, MD 20874) by Quintiles/Expression Analysis (Durham, NC) using a custom isolation procedure. Total RNA from each plate well was transferred to a preamplification plate. Fluidigm's 96.96 Dynamic ArrayTM (Fluidigm, Amsterdam, the Netherlands) technology was used for gene expression analyses by quantitative reverse transcription polymerase chain reaction (qRT-PCR, performed by Quintiles/Expression Analysis, Durham, NC)89. Standard TaqManTM Assays (Applied Biosystems/ThermoFisher Scientific, Foster City, CA) were used to assess the expression of 93 genes selected based on their selectivity and sensitivity to important hepatic receptors known to be modulated by environmental chemicals; importance in human hepatocyte functionality; and hepatotoxicity. […]
SMILES,AC50,outcome
COc1ccc(C(=O)Nc2nc3ccccc3c(NCc3ccccc3)c2C#N)cc1,15.7 µM (active),
CCCCCCC(C=O)=Cc1ccccc1,,inactive
CC(=O)O[C@]1(C(C)=O)CC[C@H]2[C@@H]3C=C(Cl)C4=CC(=O)[C@@H]5C[C@@H]5[C@]4(C)[C@H]3CC[C@@]21C,,inactive
C#CC(O)C(CC)CCCC (stereo not given),,inactive
COC(=O)[C@H]1[C@H]2C[C@@H]3c4[nH]c5cc(OC)ccc5c4CCN3C[C@H]2C[C@@H](OC(=O)c2cc(OC)c(OC)c(OC)c2)[C@@H]1OC,49.4 µM (active),
CC(C)c1cccc(C(C)C)c1,,inactive
CCCCCCC(CCCCCCCCCCC(=O)OCC(COC(C)=O)OC(C)=O)OC(C)=O (stereo not given),,inactive
CCCCCCCCCCCCCCOS(=O)(=O)O,,inactive
CC(=O)[C@@]1(O)CC[C@H]2[C@@H]3CCC4=CC(=O)CC[C@]4(C)[C@H]3CC[C@@]21C,,inactive
NCCOCCOCCN,,inactive
Cc1cc(SC2=C(O)C[C@@](CCc3ccc(N)cc3)(C(C)C)OC2=O)c(C(C)(C)C)cc1CO,,inactive
CCCC(=O)O,,inactive
CCCCCCCC(=O)OC,,inactive
Cn1cnc2c1c(=O)[nH]c(=O)n2C,,inactive
N[C@@H](Cc1c[nH]c2ccccc12)C(=O)O,,inactive
S=c1[nH]c2ccccc2s1,,inactive
CCN(CC)CCOc1ccc(C(=C(Cl)c2ccccc2)c2ccccc2)cc1,24.1 µM (active),
Oc1ccc(O)cc1,,inactive
O=C(O)CC(O)(CC(=O)O)C(=O)O,,inactive
NC1CCCCC1,,inactive

SMILES,AC50,outcome
Cc1c(C)c2c(c(C)c1O)CCC(C)(COc1ccc(CC3SC(=O)NC3=O)cc1)O2 (stereo not given),25.1 µM (active),
CN(C)CCCN(C)CCCN(C)C,,inactive
Cc1cn([C@H]2C=C[C@@H](CO)O2)c(=O)[nH]c1=O,,inactive
Cc1cc(Cc2ccc(N)c(C)c2)ccc1N,,inactive
O=C1c2c(O)cccc2Cc2cccc(O)c21,,inactive
CN(C)CCCN1c2ccccc2Sc2ccc(Cl)cc21,,inactive
CCCCc1nc2cccnc2n1Cc1ccc(-c2ccccc2-c2nnn[nH]2)cc1,,inactive
O=C(O)CN(CC(=O)O)CC(=O)O,,inactive
O=C(Oc1ccccc1)c1cccc(C(=O)Oc2ccccc2)c1,,inactive
C/C=C/C=C/C(=O)O,,inactive
O=C(NS(=O)(=O)/C=C/c1cccs1)c1ccc(F)cc1Br,,inactive
OCC(CO)n1cnc(-c2ccc(F)cc2)c1-c1ccnc(Oc2ccccc2)n1,,inactive
CC(=O)CC(c1ccccc1)c1c(O)c2ccccc2oc1=O (stereo not given),,inactive
Nc1nc(=S)c2[nH]cnc2[nH]1,5.83 µM (active),
CC(=O)O,,inactive
CC(=O)OCC(COC(C)=O)OC(C)=O,,inactive
CC1(C)C(=O)NC(=O)N1CO,,inactive
CC(COCC(C)OC(=O)c1ccccc1)OC(=O)c1ccccc1 (stereo not given),,inactive
CSc1ccc(Oc2ccc(S(N)(=O)=O)cc2CN(C)C)cc1C,,inactive
CCCCC(CC)COC(=O)CCCCCCCC(=O)OCC(CC)CCCC (stereo not given),,inactive
